Laboratory results reported in the supplement of paper PMC11150407.
Structures can show the parent of a compound that is named as a salt. Among all 2,100 compounds or so, about 180 (8.6%) showed an effect of 50% or more. The full list was thinned out, with strong results kept by preference.

System: MOLM1 and UCSD/AML1 (averaged)
Experiment: cell viability relative to DMSO control (POC); higher = less growth inhibition
Settings: 1 µM; 72 h
Protocol: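 Primary viability screen in the 3q26 EVI1-high AML cell lines MOLM1 and UCSD/AML1 (1.5e3 cells/well, 384-well), compounds at 1 uM for 72 h. ATP CellTiter-Glo read-out given as percent of viable cells over DMSO control (POC), averaged over duplicates. DMSO was the negative control and 5 uM etoposide the positive control. This mapping covers the MicroSource Spectrum and Selleck anticancer libraries (drug names).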

Row | SMILES | cell viability
1 | CC(C)C1=CC2=CC[C@@H]3[C@](C)(CCC[C@@]3(C)C(=O)O)[C@H]2CC1 | 103%
2 | CC(=O)O[C@H]1C[C@@H](OC(C)=O)C(C)(C)[C@@H]2C[C@@H](OC(C)=O)[C@]3(C)[C@H](CC[C@@]4(C)[C@H](c5ccoc5)OC(=O)[C@H]5O[C@@]534)[C@@]12C | 83.3%
3 | COc1ccc(-c2cc(=O)c3c(O)c(OC)c(O[C@@H]4O[C@H](CO[C@@H]5O[C@@H](C)[C@H](O)[C@@H](O)[C@H]5O)[C@@H](O)[C@H](O)[C@H]4O)cc3o2)cc1 | 101%
4 | CC(C)C[C@H](NC(=O)[C@@H](O)[C@H](N)Cc1ccccc1)C(=O)O [Ubenimex (Bestatin)] | 66.5%
5 | CC(C)C[C@H](NC(=O)[C@H](Cc1ccccc1)NC(=O)c1cnccn1)B(O)O [Bortezomib (Velcade)] | 0.861%
6 | CSCCC(N)C(=O)NC(CC(C)C)C(=O)NC(Cc1ccccc1)C(=O)O (configuration not stated) | 97.7%
7 | COc1ccc(-c2cc(=O)c3c(OC)c(OC)c(OC)c(OC)c3o2)cc1OC | 75.6%
8 | C[C@H]1COC2(CCN(c3nc(=O)c4cc(C(F)(F)F)cc([N+](=O)[O-])c4s3)CC2)O1 (racemic) [BTZ043 racemate] | 83.5%
9 | N=c1ccn2c(n1)O[C@H]1[C@H](O)[C@@H](CO)O[C@H]12 | 5.77%
10 | C[N+](C)(C)CCOP(=O)(O)OP(=O)([O-])OC[C@H]1O[C@@H](n2ccc(N)nc2=O)[C@H](O)[C@@H]1O | 85.3%
11 | Nc1ccn([C@@H]2O[C@H](CO)[C@@H](O)[C@@H]2O)c(=O)n1 [Cytarabine] | 7.02%
12 | Nc1ccn([C@@H]2O[C@H](CO)[C@@H](O)C2(F)F)c(=O)n1 [Gemcitabine (Gemzar)] | 8.79%
13 | NC(=O)c1ncn([C@@H]2O[C@H](CO)[C@@H](O)[C@H]2O)n1 | 94.7%
14 | Nc1ccn([C@@H]2O[C@H](CO)[C@@H](O)[C@@H]2O)c(=O)n1 | 8.69%
15 | Nc1ccn([C@@H]2O[C@H](CO)[C@@H](O)C2(F)F)c(=O)n1 [Gemcitabine HCl (Gemzar)] | 10.8%
16 | O=c1[nH]cnc2c1ncn2[C@@H]1O[C@H](CO)[C@@H](O)[C@H]1O | 109%
17 | NC(=O)c1ncn([C@@H]2O[C@H](CO)[C@@H](O)[C@H]2O)c1N | 119%
18 | COC(=O)[C@H](OC(C)=O)[C@H]1C(C)(C)[C@H](OC(C)=O)[C@@H]2CC3=C4CC(=O)O[C@@H](c5ccoc5)[C@]4(C)CC[C@@H]3[C@@]1(C)C2=O | 94.8%
19 | COc1cc2c(cc1OC)C(=O)OC2 | 103%
20 | COc1ccc2c(c1)OC[C@@H](Cc1ccc(OC)c(OC)c1)[C@H]2O | 96.9%
21 | CC(=O)O[C@@H]1CC2C(C)(C)C(=O)C3OC3[C@]2(C)C2CC[C@@]3(C)[C@H](c4ccoc4)OC(=O)C4OC43[C@@]21C (some centres not stated) | 95.3%
22 | CC(C)c1c(O)ccc2c1CCC1[C@@](C)(C=O)CCC[C@]21C (some centres not stated) | 96.4%
23 | C[C@@H]1CC[C@@]2(OC1)O[C@H]1C[C@H]3[C@@H]4CC[C@@H]5C[C@@H](O)CC[C@]5(C)[C@H]4CC[C@]3(C)[C@H]1[C@@H]2C | 97.4%
24 | CN(NC(=O)CC(=O)NN(C)C(=S)c1ccccc1)C(=S)c1ccccc1 [Elesclomol] | 1.23%
25 | O=C(OOC(=O)c1ccccc1)c1ccccc1 | 101%
26 | O=C(CC(=O)c1ccccc1)c1ccccc1 | 80.9%

Row | SMILES | cell viability
27 | CCCCCCCCCCCCCCCCCCOCC(O)CO (configuration not stated) | 85%
28 | COc1ccc(-c2coc3cc(O)ccc3c2=O)cc1 | 108%
29 | CC12CCCC(O)(C1)C1CC(C)(C)C1CC2 (stereo not drawn) [beta-CARYOPHYLLENE ALCOHOL] | 111%
30 | CC(=O)OC1CCC23CC1(C)CCC2C(C)(C)CC3OC(C)=O (configuration not stated) | 96.1%
31 | CCOc1cc2ncc(C#N)c(Nc3ccc(OCc4ccccn4)c(Cl)c3)c2cc1NC(=O)/C=C/CN(C)C [Neratinib (HKI-272)] | 14.7%
32 | CN(C)C/C=C/C(=O)Nc1cc2c(Nc3ccc(F)c(Cl)c3)ncnc2cc1O[C@H]1CCOC1 [Afatinib (BIBW2992)] | 52.9%
33 | CCOc1cc2ncc(C#N)c(Nc3ccc(F)c(Cl)c3)c2cc1NC(=O)/C=C/CN(C)C [Pelitinib (EKB-569)] | 14.4%
34 | COc1cc2ncnc(Nc3ccc(F)c(Cl)c3)c2cc1NC(=O)/C=C/CN1CCCCC1 | 50.9%
35 | COc1ccc2cc([C@H](C)CO)ccc2c1 | 103%
36 | COC(=O)C[C@H]1C(C)(C)[C@@H](O)[C@@H]2CC3=C4C=C(OC)O[C@@H](c5ccoc5)[C@]4(C)CCC3[C@@]1(C)C2=O (stereo partly drawn) [3-DEOXO-3beta-HYDROXYMEXICANOLIDE 16-ENOL ETHER] | 100%
37 | CCOC(=O)C(Cc1ccc(O)cc1)NC(C)=O (configuration not stated) | 105%
38 | C/C(=C\C(=O)Nc1ccccc1C(=O)O)c1ccc2ccccc2c1 | 104%
39 | COc1cc(C/C=C/c2ccccc2)c(OC)cc1O | 93.6%
40 | COc1cc(O)c(C)c(O)c1 | 106%
41 | COc1ccc(C(=O)CC(=O)O)c2c1C=CC(C)(C)O2 | 99.5%
42 | CC(C)=CCC/C(C)=C/CC/C(C)=C/CC/C(C)=C/CC/C(C)=C/CC/C(C)=C/CC/C(C)=C/CC/C(C)=C/CC/C(C)=C/CO | 83.6%
43 | O=c1c(-c2ccc(O)cc2)coc2c([C@@H]3O[C@H](CO)[C@@H](O)[C@H](O)[C@H]3O)c(O)ccc12 | 120%
44 | CN1CCCC(n2nc(Cc3ccc(Cl)cc3)c3ccccc3c2=O)CC1 (configuration not stated) | 101%
45 | CNC(=O)c1cc(COc2nnc(Nc3ccc(Cl)cc3)c3ccoc23)ccn1 [Telatinib (BAY 57-9352)] | 94.5%
46 | Clc1ccc(Nc2nnc(Cc3ccncc3)c3ccccc23)cc1 [Vatalanib dihydrochloride (PTK787)] | 44.6%
47 | C=C(C)[C@H]1COc2cc3oc(=O)ccc3cc2O1 | 93.3%
48 | CC(C)C[C@@H](C(=O)N[C@H](C(=O)OC1CCCC1)c1ccccc1)[C@H](O)C(=O)NO [Tosedostat (CHR2797)] | 77.5%
49 | O=C([O-])c1ccccc1O.[Na+] | 102%
50 | COc1ccc2[nH]c([S+]([O-])Cc3ncc(C)c(OC)c3C)nc2c1 (configuration not stated) | 92.4%
51 | COc1c(C)cnc(Cn2cnc3c(Cl)nc(N)nc32)c1C | 4.8%
52 | COc1cc(-c2coc3cc(O)c(OC)c(O)c3c2=O)cc(O)c1OC | 90.5%
